# Results reported in the supplement of paper PMC6555819.
# Key:
# Assay in all cases: PBM binding z-score (relative to random genomic background probes); higher = stronger binding; sequences stand for … in GC…GCGATTGACAGCGTAGAATGAAGG
# [1] = system: RARb homodimer (NR concentration 270 nM)
# Procedure, shortened: (§1)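 Custom Agilent 4×180K protein-binding microarrays carried double-stranded probes, each with a 34-nt variable region. These regions held direct-repeat seeds, single-nucleotide variants, half-site ablations and random human genomic background sequences. Ligand-free nuclear receptor dimers were incubated on the arrays for 1 h, antibodies against each partner (one per run) detected binding, and scanned fluorescence was regression-normalized. Binding z-scores take the random background probes as reference.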
# [2] = system: RARg:RXRa (NR concentration 270 nM, RXRa partner concentration 90 nM)
# Procedure, shortened: as §1
# [3] = system: RARg homodimer (NR concentration 270 nM)
# Procedure, shortened: as §1
# [4] = system: RXRa DBDmut IVT, anti-RXR (DBD mutation: RXRa K156A/R161A, NR concentration 90 nM)
# Procedure, shortened: as §1
# [5] = system: RXRa homodimer (NR concentration 180 nM)
# Procedure, shortened: as §1
# [6] = system: THRa:RXRa (NR concentration 90 nM, RXRa partner concentration 90 nM)
# Procedure, shortened: as §1
# [7] = system: THRa homodimer (NR concentration 90 nM)
# Procedure, shortened: as §1
# [8] = system: VDR homodimer (NR concentration 270 nM)
# Procedure, shortened: as §1
sequence,measurement,setting,value
CCTACTGCGCCAAAAAGGTCATTGATGCCGATAA,PBM binding z-score,[1],4.48
same,PBM binding z-score,[2],4.82
same,PBM binding z-score,[3],4.32
same,PBM binding z-score,[4],1.65
same,PBM binding z-score,[5],5.56
same,PBM binding z-score,[6],3.04
same,PBM binding z-score,[7],1.34
same,PBM binding z-score,[8],3.24
ACTATTTGTTGAGACGAGGGCAACCGATAGGTTG,PBM binding z-score,[1],1.14
same,PBM binding z-score,[2],0.614
same,PBM binding z-score,[3],0.897
same,PBM binding z-score,[4],0.884
same,PBM binding z-score,[5],0.414
same,PBM binding z-score,[6],1.21
same,PBM binding z-score,[7],0.711
same,PBM binding z-score,[8],1.3
CCGAGTAGGTTATGGGGCATTGAGGCAACGGTGA,PBM binding z-score,[1],1.14
same,PBM binding z-score,[2],0.411
same,PBM binding z-score,[3],0.507
same,PBM binding z-score,[4],-0.0381
same,PBM binding z-score,[5],0.499
same,PBM binding z-score,[6],0.886
same,PBM binding z-score,[7],0.453
same,PBM binding z-score,[8],-0.13
CGACCAAGGTCAGCAGGTCAGTGAAAGCGACGTG,PBM binding z-score,[1],4.67
same,PBM binding z-score,[2],6.06
same,PBM binding z-score,[3],6.15
same,PBM binding z-score,[4],2.12
same,PBM binding z-score,[5],4.83
same,PBM binding z-score,[6],3.54
same,PBM binding z-score,[7],1.63
same,PBM binding z-score,[8],1.16
AGTCAAAGTTCATCTAGGTAACGTATGATATGCT,PBM binding z-score,[1],3.98
same,PBM binding z-score,[2],5.57
same,PBM binding z-score,[3],6
same,PBM binding z-score,[4],4.68
same,PBM binding z-score,[5],4.58
same,PBM binding z-score,[6],3.23
same,PBM binding z-score,[7],0.203
same,PBM binding z-score,[8],5.23
CGAACTAGATCATTGACAGGACAGTGAATAGTAA,PBM binding z-score,[1],0.278
same,PBM binding z-score,[2],0.201
same,PBM binding z-score,[3],0.25
same,PBM binding z-score,[4],0.0168
same,PBM binding z-score,[5],0.337
same,PBM binding z-score,[6],0.239
same,PBM binding z-score,[7],0.557
same,PBM binding z-score,[8],0.205
TCTAGTTGGTCAAGGAGGTCACACACGACGGGTA,PBM binding z-score,[1],4.26
same,PBM binding z-score,[2],4.38
same,PBM binding z-score,[3],4.29
same,PBM binding z-score,[4],0.835
same,PBM binding z-score,[5],4.27
same,PBM binding z-score,[6],3.57
same,PBM binding z-score,[7],2.15
same,PBM binding z-score,[8],2.71
GCTAGTTGGTCAGTAAAAGGTCACACGCCGGTCG,PBM binding z-score,[1],5.37
same,PBM binding z-score,[2],5.72
same,PBM binding z-score,[3],5.2
same,PBM binding z-score,[4],0.626
same,PBM binding z-score,[5],5.46
same,PBM binding z-score,[6],3.72
same,PBM binding z-score,[7],1.66
same,PBM binding z-score,[8],1.85
ACAGACAGGTGATGAAGGTAGCTCAGGCTATCAT,PBM binding z-score,[1],-0.243
same,PBM binding z-score,[2],-0.0777
same,PBM binding z-score,[3],0.295
same,PBM binding z-score,[4],-0.263
same,PBM binding z-score,[5],0.147
same,PBM binding z-score,[6],0.294
same,PBM binding z-score,[7],-0.392
same,PBM binding z-score,[8],-0.696
ACTGGTTGGTCAGCTGAGGTCACACACAATTCGG,PBM binding z-score,[1],4.63
same,PBM binding z-score,[2],4.08
same,PBM binding z-score,[3],4.57
same,PBM binding z-score,[4],1.23
same,PBM binding z-score,[5],4.2
same,PBM binding z-score,[6],5.13
same,PBM binding z-score,[7],5.73
same,PBM binding z-score,[8],4.2
TCATATAGGTAATACAGCTGAAAGTCGGCATCTA,PBM binding z-score,[1],-0.493
same,PBM binding z-score,[2],0.294
same,PBM binding z-score,[3],0.383
same,PBM binding z-score,[4],1.69
same,PBM binding z-score,[5],0.684
same,PBM binding z-score,[6],-0.0502
same,PBM binding z-score,[7],-0.127
same,PBM binding z-score,[8],-0.525
AGTCAAAGTTCACTAGTTAACGTAAGATTCAGCT,PBM binding z-score,[1],3.6
same,PBM binding z-score,[2],4.87
same,PBM binding z-score,[3],5.57
same,PBM binding z-score,[4],4.26
same,PBM binding z-score,[5],3.7
same,PBM binding z-score,[6],1.45
same,PBM binding z-score,[7],-0.514
same,PBM binding z-score,[8],4.04
CCTCGGAGGACAACAGGCGGTCAGAGCTGCCAGA,PBM binding z-score,[1],1.43
same,PBM binding z-score,[2],1.07
same,PBM binding z-score,[3],1.63
same,PBM binding z-score,[4],-0.164
same,PBM binding z-score,[5],-0.341
same,PBM binding z-score,[6],0.64
same,PBM binding z-score,[7],-0.125
same,PBM binding z-score,[8],-0.0839
AGAAAGAGGTTATTAAGATCAGGGAATTGCGGTC,PBM binding z-score,[1],1.12
same,PBM binding z-score,[2],1.78
same,PBM binding z-score,[3],1.29
same,PBM binding z-score,[4],1.26
same,PBM binding z-score,[5],2.21
same,PBM binding z-score,[6],1.39
same,PBM binding z-score,[7],0.443
same,PBM binding z-score,[8],0.737
